Measurements as given in PubChem BioAssay (NCATS).
Records with an inconclusive call do not appear. Entries that show only a call come without a potency. A number with no mark means an inactive call. Activity calls are given as the source filed them. The call rests on the fitted dose curve; in most records, active means well fitted cell-killing curve with a large enough effect; inconclusive means small, poorly fitted or top-dose-only effect, or effect the other way; inactive means flat fitted curve, though single readings scatter. *1 amine or outer side, *2 acyl side, *3 side chain or, on linkers, in order; H or OH if unused. Where a SMILES comes first, the peptide text is derived from it. Bridges are numbered along the chain shown (N, C = ends). [ ]: non-standard residue; d: D form. X6 = O=C(CCC[*:2])[*:1]

system: CAOV3; assay: Primary qHTS to identify gynecologic anti-cancer compounds using libraries of approved drugs and bioactive compounds (AID 1345084); settings: Gynecologic cancer cell panel viability, ATPlite luminescence, 48 h; series mostly up to 57.5 µM; further: nearly all actives have a fitted effect of over 55% in size
Text: National Center for Advancing Translational Sciences [NCATS] Assay Overview: Chemotherapeutic drug responses vary from cancer to cancer and from patient to patient. These variations could be caused by a number of factors including patient genomic background, tumor mutations, tumor heterogeneity, and aspects of drug treatment. Chemotherapeutic drug resistance is also a common issue and can lead to ineffective treatment and patient death. Here we have profiled the cell killing effects of thousands of compounds to characterize the responses in three gynecological cancers, identify cancer-selective compounds, and understand the diversity of responses to these compounds from pan-cancer suppressors to single cell line selective compounds. In this assay, we screened a 7,914 compound drug library that included approved drug and bioactive compounds in six ovarian, three cervical, and […] placental cancer cell lines using the ATPlite assay for cell viability. […] The cervical cancer cell lines included HeLa, Ca Ski, and C-33 A. The placental cancer cell lines included JEG-3. HEK 293T cells were used as the control cell line to determine the selectivity index. ATPlite is a luminescence based assay reliant on the conversion of a luciferase substrate to light in the presence of ATP. As a cytotoxic compound will suppress growth and decrease the number of cells, the concentration of ATP will decrease, and less light signal will be detected in the well.
Assay Protocol Summary: 1,000 cells in 4 uL of media were dispensed into white, solid bottom 1536-well plates using a Multidrop Combi (Thermo Scientific). The Assay plates were incubated for 16 hours at 37 C with 5% CO2 in assay plates, followed by the addition of 23 nL of DMSO or drug dissolved in DMSO. Each compound was assayed in five concentrations (0.092, 0.46, 2.3, 11.5, and 57.5 uM), using the automated Wako 1536 Pin Tool workstation and incubated at 37 C with 5% CO2 48 hours. 4 uL of ATPlite, the ATP monitoring reagent, was then added to the each well of the assay plates using the Multidrop Combi reagent dispenser followed by incubation for 15 minutes at room temperature. The resulting luminescence was measured using the ViewLux plate reader.

Row | Structure (SMILES) | Potency | activity change, negative = cytotoxicity
1 | O=C(O)CCc1cc2ccoc2cc1O[C@@H]1O[C@H](CO[C@@H]2OC[C@](O)(CO)[C@H]2O)[C@@H](O)[C@H](O)[C@H]1O | inactive | 
2 | C=C(C)[C@@H](C)[C@H]1O[C@]23C[C@]4(CO2)C(CCC2[C@@]5(C)CC[C@H](O[C@@H]6OC[C@H](O)[C@H](O[C@@H]7O[C@H](CO)[C@@H](O)[C@H](O)[C@H]7O)[C@H]6O[C@@H]6O[C@@H](CO)[C@H](O)[C@H]6O)C(C)(C)C5CC[C@]24C)C3[C@@](C)(O)[C@@H]1OC(C)=O (stereo not given in full) |  | 12.4% [at 11.6 µM]
3 | CC(C)C(=O)c1cn(CC(=O)COc2ccc(Oc3ccccc3)cc2)c2ccc(C(=O)O)cc12 | inactive | 
4 | C[C@]12C=CC(=O)C=C1CC[C@@H]1[C@@H]2[C@@H](O)C[C@@]2(C)[C@H]1CC[C@]2(O)C(=O)COC(=O)CCC(=O)O | inactive | 
5 | CCC[C@@H]1C[C@@H](C(=O)N[C@@H]([C@H]2O[C@H](SC)[C@H](OP(=O)(O)O)[C@@H](O)[C@H]2O)[C@H](C)Cl)N(C)C1 | inactive | 
6 | CC(C)c1nc(N(C)S(C)(=O)=O)nc(-c2ccc(F)cc2)c1/C=C/[C@@H](O)C[C@@H](O)CC(=O)O | inactive | 
7 | Cc1cccc(-c2[nH]c(CNc3ccccc3F)nc2-c2ccc3ncnn3c2)n1 | inactive | 
8 | C[C@@H]1O[C@@H](O[C@H]2[C@H](OC(=O)[C@]34CCC(C)(C)C[C@H]3C3=CCC5[C@@]6(C)C[C@H](O)[C@H](O[C@@H]7O[C@H](CO)[C@@H](O[C@@H]8O[C@H](CO)[C@@H](O)[C@H](O)[C@H]8O)[C@H](O)[C@H]7O)[C@@](C)(CO)C6[C@H](O)C[C@@]5(C)[C@]3(C)C[C@H]4O)OC[C@H](O)[C@@H]2O)[C@H](O)[C@H](O)[C@H]1O[C@@H]1OC[C@@H](O)[C@H](O[C@@H]2OC[C@](O)(CO)[C@H]2O)[C@H]1O (stereo not given in full) |  | 18.5% [at 6.55 µM]
9 | c1nc(NC2CCCCCC2)c2cc(CNC[C@H]3CCCO3)sc2n1 | inactive | 
10 | O=C1C[C@@H](c2ccc(O)cc2)Oc2cc(O)ccc21 | inactive | 
11 | COC(=O)C1=CO[C@@H](O[C@@H]2O[C@H](CO[C@@H]3O[C@H](COC(=O)/C=C/c4ccc(O)cc4)[C@@H](O)[C@H](O)[C@H]3O)[C@@H](O)[C@H](O)[C@H]2O)[C@@H]2C(CO)=CC[C@H]12 | inactive | 
12 | CC(/C=C/C1(O)C(C)(C)CC(O)CC1(C)O)OC1OC(CO)C(O)C(O)C1O (stereo not given) | inactive | 
13 | C1CCN2CC3C[C@@H](CN4CCCC[C@@H]34)[C@H]2C1 | inactive | 
14 | COc1cc(/C=C/C(=O)OC2CC3CCC2(C)C3(C)C)ccc1O (stereo not given) | inactive | 
15 | CC[C@H](C)[C@@H]1NC(=O)[C@H](Cc2ccc(OC)cc2)NC(=O)CCCSC[C@@H](C(=O)N2CCC[C@H]2C(=O)N[C@@H](CC(C)C)C(=O)NCC(N)=O)NC(=O)[C@H](CC(N)=O)NC(=O)[C@H](CCC(N)=O)NC1=O (Y(Me)IQNCPLG-NH2; linker N-5 via X6) | inactive | 
16 | C[C@H]1C[C@H]2[C@@H]3CCC4=CC(=O)C=C[C@]4(C)[C@@]3(F)[C@@H](O)C[C@]2(C)[C@@]1(O)C(=O)COP(=O)(O)O | inactive | 
17 | CC(/C=C/[C@]1(O)[C@@]2(C)CO[C@@]1(C)C[C@@H](O)C2)=C\C(=O)O[C@@H]1O[C@H](CO)[C@@H](O)[C@H](O)[C@H]1O | inactive | 
18 | CC(=O)OC[C@@]12[C@@H](OC(C)=O)C[C@@H](C)[C@](C)([C@@H]3C[C@H]4C=CO[C@H]4O3)[C@H]1CCC[C@]21CO1 | inactive | 
19 | CCn1c2ccccc2c2cc(CNC)ccc21 | inactive | 
20 | CC1C/C=C/C=C\CCCCC(O)C/C=C/C(=O)O1 (stereo not given) | inactive | 

Row | Structure (SMILES) | Potency | activity change, negative = cytotoxicity
21 | COc1ccc(C(=O)O[C@H]2CC(C)=CC[C@@]3(C)[C@@H](OC(C)=O)C[C@@](O)(C(C)C)[C@H]23)cc1 | inactive | 
22 | CC(=O)N[C@H](Cc1ccc(O)cc1)C(=O)N[C@H](CCCN=C(N)N)C(=O)N[C@H](Cc1ccccc1)C(N)=O (Ac-[dY]-[dR]-[dF]-NH2) | inactive | 
23 | CC(=O)[C@@H]1CC[C@]2(C(=O)O)CC[C@]3(C)C(CCC4[C@@]5(C)CC[C@H](O)C(C)(C)C5CC[C@]43C)C12 (stereo not given in full) | inactive | 
24 | CC1CC(=O)C2=C(O1)OC1(C)CCC3C(C)(C)C=CC(=O)C3(C)C1C2 (stereo not given) | inactive | 
25 | COc1cc(C2Oc3c(OC)cc(CCCO[C@@H]4O[C@H](CO)[C@@H](O)[C@H](O)[C@H]4O)cc3C2CO)ccc1O (stereo not given in full) | inactive | 
26 | CC(CCC1C(C(=O)O)=CC(=O)CC1(C)C)O[C@@H]1O[C@H](CO)[C@@H](O)[C@H](O)[C@H]1O (stereo not given in full) | inactive | 
27 | CC1(C)CCC2(C(=O)OC3OC(COC4OC(CO)C(O)C(O)C4O)C(O)C(O)C3O)CCC3(C)C(=CCC4C5(C)CCC(O)C(C)(C(=O)O)C5CCC43C)C2C1O (stereo not given) |  | 3.42% [at 11.6 µM]
28 | Nc1nc(CC(=O)Nc2ccc(CCNCC(O)c3ccccc3)cc2)cs1 (stereo not given) | inactive | 
29 | C[C@H]1CN(C[C@H](Cc2ccccc2)C(=O)NCC(=O)O)CC[C@@]1(C)c1cccc(O)c1 | inactive | 
30 | CC(C)[C@@H](C)/C=C/[C@@H](C)[C@H]1CC[C@H]2C3=CC=C4C[C@@H](O)CC[C@]4(C)[C@H]3CC[C@]12C | inactive | 
31 | c1ccc(C(OC2CCN(CCCc3nn[nH]n3)CC2)c2ccccc2)cc1 | inactive | 
32 | CC1=CCC2C(C)(CO)CCCC2(C)C1CC12OC1C(O)C(CO)=CC2O (stereo not given) | inactive | 
33 | COc1ccc(C)c2sc(NC(=O)c3ccncc3)nc12 | inactive | 
34 | COc1ccccc1CC(C(=O)O)N(C)C(=O)c1ccccc1 (stereo not given) | inactive | 
35 | C[C@@H]1O[C@@H](O[C@@H]2[C@@H](O)[C@@H](O)[C@H](O[C@@H]3[C@@H](O)[C@@H](O[C@]4(CO)O[C@H](CO)[C@@H](O)[C@@H]4OC(=O)/C=C/c4ccc(O)cc4)O[C@H](CO)[C@H]3OC(=O)/C=C/c3ccc(O)cc3)O[C@H]2C)[C@H](O)[C@H](O)[C@H]1O |  | 16.9% [at 11.6 µM]
36 | O=C(OCC12OC1C=CC(OC(=O)c1ccccc1)C2O)c1ccccc1 (stereo not given) | inactive | 
37 | CC(=O)O[C@H]1CC[C@@]2(CI)C(=CC[C@@H]3[C@@H]2CC[C@]2(C)[C@@H]([C@H](C)CCCC(C)C)CC[C@@H]32)C1 |  | 9.25% [at 11.6 µM]
38 | COc1ccc(C(OC2OC(CO)C(O)C(O)C2O)C(C)O)cc1 (stereo not given) | inactive | 
39 | C/C=C/C1=CC2=CC(=O)C(C)(O)C(OC(=O)c3c(C)cc(O)cc3O)C2CO1 (stereo not given) | inactive | 
40 | CC(C)Nc1cc(-c2c[nH]c(C(=O)N[C@H](CO)c3cccc(Cl)c3)c2)c(Cl)cn1 | inactive | 
